# Data: PubChem BioAssay (NCATS)
# Inconclusive results are not listed. Where a call stands in place of a potency, no number is given. Active and inactive are the calls of the source. Calls come from the whole dose curve; as a rule, active = well fitted curve in the direction sought with a large enough effect; inconclusive = small, poorly fitted or top-dose-only effect, or another doubt; inactive = no such curve, though single readings can be large; an effect the other way counts as inactive or inconclusive.
# Key:
# [1] = ZIKV-mCherry secondary qHTS for Zika virus inhibitors (AID 1347158); note: top concentration of the series differs between compounds
# Procedure, shortened: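 Compounds were tested in Vero monkey kidney cells infected with recombinant mCherry-expressing Zika virus at MOI 1 for 48-72 h at 37 °C. Fixed cells were nuclear-stained and imaged, and infection rate was taken as the fraction of mCherry-positive cells.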
# [2] = test system: Zika virus NS2B-NS3 protease; assay: Primary screen GU AMC qHTS for Zika virus inhibitors (AID 1347154); note: nearly all actives have a fitted effect of over 70% in size
# Procedure, shortened: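 Fluorogenic AMC-substrate cleavage by noncovalent NS2B-NS3 protease complex (25 nM, pH 8.0 Tris buffer with Tween 20) followed for 15 minutes at room temperature (~20% conversion). Percent inhibition from ex340/em450 signal change, fitted by 4-parameter Hill equation.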
# [3] = test system: Zika virus NS2B-NS3 protease (unlinked complex); assay: Primary screen GU Rhodamine qHTS for Zika virus inhibitors: Unlinked NS2B-NS3 protease assay (AID 1347159); note: nearly all actives have a fitted effect of over 60% in size; note: potency is the fitted concentration of half-maximal effect
# Procedure, shortened: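 In dose–response format, inhibition of unlinked protease (25 nM) was measured with 1.5 microM bis-peptide Rhodamine110 substrate. Aprotinin served as the intraplate control.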
# [4] = test system: Zika virus NS2B-NS3 protease (linked construct); assay: Primary screen NINDS Rhodamine qHTS for Zika virus inhibitors (AID 1347160); note: nearly all actives have a fitted effect of over 55% in size
# Procedure, shortened: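 Each compound, titrated, sat 15 min with 25 nM linked protease before 1.5 microM Rhodamine110 substrate went in. Fluorescence gain over the next 15 min, in pH 8.0 Tris with Tween 20, gave Hill-fitted curves.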
compound,measurement,setting,value
O=c1cc(-c2ccccc2)oc2cc(O)c(O)c(O)c12,outcome,[1],inactive
C[C@H](NC(=O)C(=O)Nc1ccccc1C(C)(C)C)C(=O)N[C@@H](CC(=O)O)C(=O)COc1c(F)c(F)cc(F)c1F,outcome,[1],inactive
C=C1C(=O)[C@@]23C(CC[C@@H]1[C@H]2O)[C@@]12CO[C@]3(O)[C@@H](O)[C@@H]1C(C)(C)CC[C@@H]2O (some centres not stated),Potency,[2],inactive
same,Potency,[3],inactive
same,Potency,[4],inactive
COc1cc(N2CCC(N3CCN(C)CC3)CC2)ccc1Nc1ncnc(Nc2ccccc2S(=O)(=O)C(C)C)n1,Potency,[2],inactive
same,Potency,[3],inactive
same,Potency,[4],inactive
COc1cc(N2CCC(N3CCN(C)CC3)CC2)ccc1Nc1ncc(Cl)c(Nc2ccccc2S(=O)(=O)C(C)C)n1,Potency,[2],inactive
same,Potency,[3],inactive
same,Potency,[4],inactive
O=C(O)c1cc(-c2ccccc2)nc2ccccc12,Potency,[2],inactive
same,Potency,[3],inactive
O=C(Nc1cccc(Br)c1)c1cccc(S(=O)(=O)N2CCCCCC2)c1,Potency,[2],inactive
same,Potency,[3],inactive
same,Potency,[4],inactive
CC[C@H]1OC(=O)[C@H](C)[C@@H](O[C@H]2C[C@@](C)(OC)[C@@H](O)[C@H](C)O2)[C@H](C)[C@@H](O[C@@H]2O[C@H](C)C[C@H](N(C)C)[C@@H]2O)[C@](C)(O)C[C@@H](C)CN(C)[C@H](C)[C@@H](O)[C@]1(C)O,Potency,[2],inactive
CC(C)(C)NC(=O)Nc1cccc(Nc2ncc(F)c(NC(C)(C)CO)n2)c1,Potency,[2],inactive
same,Potency,[3],inactive
same,Potency,[4],inactive
CC(C)(C)c1cc(C(=O)O)c(NC(=O)Nc2ccc3[nH]ncc3c2)s1,Potency,[2],inactive
same,Potency,[3],17.8 µM (active)
Cc1ccc(Nc2cc(-c3cccc(N4C(=O)c5ccccc5C4=O)c3)ncn2)cc1NS(C)(=O)=O,Potency,[2],inactive
same,Potency,[3],50.1 µM (active)
same,Potency,[4],inactive
CNC(=O)c1ccc2cc(C3(O)CCn4cncc43)ccc2c1 (configuration not stated),Potency,[2],inactive
same,Potency,[3],inactive
same,Potency,[4],inactive
CN[C@@H](C)C(=O)N[C@H]1CN(C(=O)CC(C)C)CC[C@H]2CC[C@@H](C(=O)NC(c3ccccc3)c3ccccc3)N2C1=O,Potency,[2],inactive
same,Potency,[3],inactive
same,Potency,[4],inactive
CC(C)C(=O)Nc1ncc(-c2cc(C(F)F)nn2-c2c(Cl)cccc2Cl)s1,Potency,[2],inactive
same,Potency,[3],inactive
same,Potency,[4],inactive
Cc1cnc(C(=O)O)c[n+]1[O-],Potency,[2],inactive
Nc1nc(F)nc2c1ncn2[C@@H]1O[C@H](COP(=O)(O)O)[C@@H](O)[C@H]1O,Potency,[2],inactive
CC1=C(/C=C/C(C)=C/C=C/C(C)=C/C(=O)Nc2ccc(O)cc2)C(C)(C)CCC1,Potency,[2],inactive
C[C@]12CCC3c4ccc(O)cc4CCC3C1CCC2=O (some centres not stated),Potency,[2],inactive
Nc1ncnc2c1nc(Cl)n2[C@@H]1O[C@H](CO)[C@@H](O)[C@@H]1O,Potency,[2],inactive
Nc1ncnc2c1ncn2[C@@H]1O[C@H](CO)C[C@@H]1O,Potency,[2],inactive
Clc1cc(Cl)cc(CNc2ncncc2-c2ccc3c(c2)OCO3)c1,Potency,[2],inactive
O=C1NC(=O)C(=Cc2ccc(-c3ccc(F)cc3)o2)S1,Potency,[2],inactive
N#CC1(c2ccc(NC(=O)c3cccnc3NCc3ccncc3)cc2)CCCC1,Potency,[2],inactive
CC(C)(C(=O)NCC(F)(F)C(F)(F)F)C(=O)N[C@@H]1C(=O)Nc2ccccc2-c2ccccc21,Potency,[2],inactive
CC(C)[C@H](CO)Nc1nc(Nc2ccc(C(=O)O)c(Cl)c2)c2ncn(C(C)C)c2n1,Potency,[2],inactive
same,Potency,[3],inactive
same,Potency,[4],inactive
CC=CCC=CCCC(=O)[C@H]1O[C@@H]1C(N)=O,Potency,[2],inactive
CCOc1ccc(Nc2nc(-c3c(C)nc4ccccn34)cs2)cc1,Potency,[2],inactive
same,Potency,[3],inactive
same,Potency,[4],inactive
COc1ccc(C2CC(c3ccccc3)=NN2c2ccc(S(N)(=O)=O)cc2)cc1 (configuration not stated),Potency,[2],inactive
same,Potency,[3],inactive
same,Potency,[4],inactive
CC(C(=O)O)c1ccc(-c2ccccc2)c(F)c1 (configuration not stated),Potency,[2],inactive
CO[C@H]1C[C@@H]2CC[C@@H](C)[C@@](O)(O2)C(=O)C(=O)N2CCCC[C@@H]2C(=O)O[C@H]([C@@H](C)C[C@@H]2CC[C@H](O)[C@H](OC)C2)CC(=O)[C@H](C)C=C(C)[C@@H](O)[C@@H](OC)C(=O)[C@H](C)C[C@H](C)C=CC=CC=C1C,Potency,[2],inactive
COc1ccc2c(Oc3ccc(NC(=O)c4c(C)n(CC(C)(C)O)n(-c5ccccc5)c4=O)cc3F)ccnc2c1,Potency,[2],inactive
same,Potency,[3],inactive
same,Potency,[4],inactive
O=C(CCN1CCN(C(=O)OCc2cc(Cl)cc(Cl)c2)CC1)c1ccc2[nH]c(=O)oc2c1,Potency,[2],inactive
same,Potency,[3],44.7 µM (active)
O=C(CCc1ccc(O)cc1)c1c(O)cc(O)cc1O[C@@H]1O[C@H](CO)[C@H](O)[C@H](O)[C@H]1O,Potency,[2],inactive
